Measurements published in article PMC7862700, “An all-to-all approach to the identification of sequence-specific readers for epigenetic DNA modifications on cytosine”.

How the values were obtained:
Test in all cases: DAPPL (digital affinity profiling via proximity ligation, sequencing); 10 mM Tris-HCl pH 7.5, 50 mM NaCl, 1 mM DTT, 4% glycerol, room temperature, 30 min; GST-TFs on glutathione beads, 16-mer random dsDNA library, 0.1% formaldehyde crosslink after washing; high values mean tight binding
FEV = target: T1, FEV (Homo sapiens, UniProt Q99581 1-238); conditions: protein: recombinant; tags: N-terminal GST; dsDNA, one strand shown
T1 sequence: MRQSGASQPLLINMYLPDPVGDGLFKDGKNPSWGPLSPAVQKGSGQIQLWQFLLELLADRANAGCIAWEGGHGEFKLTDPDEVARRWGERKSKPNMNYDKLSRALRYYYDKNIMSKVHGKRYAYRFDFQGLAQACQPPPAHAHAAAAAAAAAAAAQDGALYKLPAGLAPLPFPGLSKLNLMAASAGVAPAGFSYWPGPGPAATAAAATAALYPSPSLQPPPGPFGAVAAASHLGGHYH
Method in brief: (§1)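 Sequencing on an Illumina NextSeq500 followed washing, crosslinking with 0.1% formaldehyde, proximity ligation (BsaI/T4 ligase, 1 h, 37 °C) and PCR amplification of pools that had been incubated for 30 min at room temperature with 200 nmole of a random double-stranded 16-mer DNA library in Tris/NaCl/DTT/glycerol buffer. Each pool held DNA-barcoded human transcription factors, expressed in yeast as GST fusions and captured on glutathione beads, plus a tag-only sample. Binding signal is a hexamer's read frequency for a factor divided by its frequency in the tag-only sample.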

ETV5 = ETV5 (Homo sapiens, UniProt P41161 1-510); conditions: protein: recombinant; tags: N-terminal GST; dsDNA, one strand shown
Method in brief: as §1

HSF1 = HSF1 (Homo sapiens, UniProt Q00613 1-529); conditions: protein: recombinant; tags: N-terminal GST; chain copies: 3; dsDNA, one strand shown
Method in brief: as §1

SPIC = target: T2, SPIC (Homo sapiens, UniProt Q8N5J4 1-248); conditions: protein: recombinant; tags: N-terminal GST; dsDNA, one strand shown
T2 sequence: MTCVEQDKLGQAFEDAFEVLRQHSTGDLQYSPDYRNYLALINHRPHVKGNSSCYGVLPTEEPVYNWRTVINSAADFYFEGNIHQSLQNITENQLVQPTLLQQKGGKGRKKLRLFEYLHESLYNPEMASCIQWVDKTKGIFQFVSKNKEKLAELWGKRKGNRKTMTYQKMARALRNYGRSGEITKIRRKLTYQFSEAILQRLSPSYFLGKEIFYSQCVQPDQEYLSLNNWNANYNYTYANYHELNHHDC
Method in brief: as §1

ELF4 = ELF4 (Homo sapiens, UniProt Q99607 1-663); conditions: protein: recombinant; tags: N-terminal GST; dsDNA, one strand shown
Method in brief: as §1

ELK4 = target: T3, ELK4 (Homo sapiens, UniProt P28324-2 1-405); conditions: protein: recombinant; tags: N-terminal GST; dsDNA, one strand shown
T3 sequence: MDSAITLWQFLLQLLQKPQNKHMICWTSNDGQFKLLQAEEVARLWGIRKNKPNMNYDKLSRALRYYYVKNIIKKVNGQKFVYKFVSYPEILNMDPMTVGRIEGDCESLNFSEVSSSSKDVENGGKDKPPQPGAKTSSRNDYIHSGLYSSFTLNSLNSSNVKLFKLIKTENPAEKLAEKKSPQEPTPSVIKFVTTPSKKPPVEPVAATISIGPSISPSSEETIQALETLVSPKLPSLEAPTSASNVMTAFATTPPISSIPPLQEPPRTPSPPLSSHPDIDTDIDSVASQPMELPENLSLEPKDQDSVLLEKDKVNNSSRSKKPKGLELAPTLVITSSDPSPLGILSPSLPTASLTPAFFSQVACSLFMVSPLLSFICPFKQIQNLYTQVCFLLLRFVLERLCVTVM
Method in brief: as §1

ETV2 = target: T4, ETV2 (Homo sapiens, UniProt O00321 1-342); conditions: protein: recombinant; tags: N-terminal GST; dsDNA, one strand shown
T4 sequence: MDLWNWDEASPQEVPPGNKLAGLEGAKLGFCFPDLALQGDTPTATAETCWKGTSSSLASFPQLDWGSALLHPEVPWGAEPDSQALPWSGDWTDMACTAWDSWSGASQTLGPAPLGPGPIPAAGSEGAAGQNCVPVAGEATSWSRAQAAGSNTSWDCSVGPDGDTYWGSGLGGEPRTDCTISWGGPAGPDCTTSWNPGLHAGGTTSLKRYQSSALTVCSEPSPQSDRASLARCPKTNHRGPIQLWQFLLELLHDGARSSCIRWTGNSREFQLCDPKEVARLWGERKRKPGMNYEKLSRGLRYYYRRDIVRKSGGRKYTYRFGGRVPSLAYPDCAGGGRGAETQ
Method in brief: as §1

ELF3 = target: T5, ELF3 (Homo sapiens, UniProt P78545 1-371); conditions: protein: recombinant; tags: N-terminal GST; dsDNA, one strand shown
T5 sequence: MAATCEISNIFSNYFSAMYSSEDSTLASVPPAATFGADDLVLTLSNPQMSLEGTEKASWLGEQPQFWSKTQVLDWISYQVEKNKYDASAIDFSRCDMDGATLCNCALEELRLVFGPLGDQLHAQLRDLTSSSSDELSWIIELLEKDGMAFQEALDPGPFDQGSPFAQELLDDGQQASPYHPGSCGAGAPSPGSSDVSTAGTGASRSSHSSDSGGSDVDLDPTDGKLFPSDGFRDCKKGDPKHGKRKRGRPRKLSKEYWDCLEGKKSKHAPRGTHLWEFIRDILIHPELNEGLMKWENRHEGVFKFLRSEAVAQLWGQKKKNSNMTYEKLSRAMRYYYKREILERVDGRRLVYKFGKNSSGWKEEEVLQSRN
Method in brief: as §1

CRX = CRX (Homo sapiens, UniProt O43186 1-299); conditions: protein: recombinant; tags: N-terminal GST; dsDNA, one strand shown
Method in brief: as §1

ETV1 = ETV1 (Homo sapiens, UniProt P50549 1-477); conditions: protein: recombinant; tags: N-terminal GST; dsDNA, one strand shown
Method in brief: as §1

ERF = target: T6, ERF (Homo sapiens, UniProt P50548 1-548); conditions: protein: recombinant; tags: N-terminal GST; dsDNA, one strand shown
T6 sequence: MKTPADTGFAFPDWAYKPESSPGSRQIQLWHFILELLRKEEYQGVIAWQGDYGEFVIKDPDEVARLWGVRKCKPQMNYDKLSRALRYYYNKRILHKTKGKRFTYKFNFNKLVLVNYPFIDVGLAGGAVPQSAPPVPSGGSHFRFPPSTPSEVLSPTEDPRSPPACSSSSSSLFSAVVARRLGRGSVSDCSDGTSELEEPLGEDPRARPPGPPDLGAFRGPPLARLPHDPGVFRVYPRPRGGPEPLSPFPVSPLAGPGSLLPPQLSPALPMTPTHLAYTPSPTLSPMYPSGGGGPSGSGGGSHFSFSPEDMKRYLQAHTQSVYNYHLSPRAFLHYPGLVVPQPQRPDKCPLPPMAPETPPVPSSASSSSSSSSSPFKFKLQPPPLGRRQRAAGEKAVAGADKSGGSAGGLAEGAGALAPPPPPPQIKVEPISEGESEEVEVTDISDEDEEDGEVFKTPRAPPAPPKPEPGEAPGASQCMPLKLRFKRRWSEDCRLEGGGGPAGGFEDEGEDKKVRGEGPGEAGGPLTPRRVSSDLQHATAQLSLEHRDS
Method in brief: as §1

ETV3L = target: T7, ETV3L (Homo sapiens, UniProt Q6ZN32 1-361); conditions: protein: recombinant; tags: N-terminal GST; dsDNA, one strand shown
T7 sequence: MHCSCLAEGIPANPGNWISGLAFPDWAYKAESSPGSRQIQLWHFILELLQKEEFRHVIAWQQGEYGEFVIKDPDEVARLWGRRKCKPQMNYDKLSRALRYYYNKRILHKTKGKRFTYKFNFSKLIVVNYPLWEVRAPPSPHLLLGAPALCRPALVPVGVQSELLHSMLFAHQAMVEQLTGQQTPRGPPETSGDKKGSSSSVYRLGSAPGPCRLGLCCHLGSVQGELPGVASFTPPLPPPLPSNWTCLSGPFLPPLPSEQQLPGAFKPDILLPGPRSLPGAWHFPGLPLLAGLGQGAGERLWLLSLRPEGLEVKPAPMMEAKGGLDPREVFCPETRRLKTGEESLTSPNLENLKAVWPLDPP
Method in brief: as §1

ETS2 = target: T8, ETS2 (Homo sapiens, UniProt P15036 1-469); conditions: protein: recombinant; tags: N-terminal GST; dsDNA, one strand shown
T8 sequence: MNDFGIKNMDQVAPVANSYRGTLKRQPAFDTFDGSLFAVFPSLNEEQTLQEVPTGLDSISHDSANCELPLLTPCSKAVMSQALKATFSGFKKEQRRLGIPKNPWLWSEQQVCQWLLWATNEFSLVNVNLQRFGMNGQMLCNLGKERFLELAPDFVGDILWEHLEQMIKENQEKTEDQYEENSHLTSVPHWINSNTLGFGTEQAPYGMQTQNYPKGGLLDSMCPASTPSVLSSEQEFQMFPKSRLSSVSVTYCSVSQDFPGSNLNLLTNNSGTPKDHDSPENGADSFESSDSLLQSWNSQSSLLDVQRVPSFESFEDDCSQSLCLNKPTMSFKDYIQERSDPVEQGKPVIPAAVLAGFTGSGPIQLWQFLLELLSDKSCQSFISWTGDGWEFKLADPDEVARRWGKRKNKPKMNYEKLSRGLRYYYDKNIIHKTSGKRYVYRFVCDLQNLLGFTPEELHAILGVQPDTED
Method in brief: as §1

SPDEF = target: T9, SPDEF (Homo sapiens, UniProt O95238 1-335); conditions: protein: recombinant; tags: N-terminal GST; dsDNA, one strand shown
T9 sequence: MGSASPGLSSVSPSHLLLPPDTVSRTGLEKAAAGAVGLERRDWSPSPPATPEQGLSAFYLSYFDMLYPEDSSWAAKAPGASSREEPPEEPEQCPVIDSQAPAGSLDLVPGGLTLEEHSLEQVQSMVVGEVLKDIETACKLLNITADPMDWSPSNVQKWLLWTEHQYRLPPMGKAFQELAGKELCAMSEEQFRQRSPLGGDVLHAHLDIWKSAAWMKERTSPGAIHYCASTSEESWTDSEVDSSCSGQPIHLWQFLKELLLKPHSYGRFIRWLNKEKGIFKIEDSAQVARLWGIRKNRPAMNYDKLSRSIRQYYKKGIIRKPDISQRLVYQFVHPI
Method in brief: as §1

ELF5 = target: T10, ELF5 (Homo sapiens, UniProt Q9UKW6-2 1-255); conditions: protein: recombinant; tags: N-terminal GST; dsDNA, one strand shown
T10 sequence: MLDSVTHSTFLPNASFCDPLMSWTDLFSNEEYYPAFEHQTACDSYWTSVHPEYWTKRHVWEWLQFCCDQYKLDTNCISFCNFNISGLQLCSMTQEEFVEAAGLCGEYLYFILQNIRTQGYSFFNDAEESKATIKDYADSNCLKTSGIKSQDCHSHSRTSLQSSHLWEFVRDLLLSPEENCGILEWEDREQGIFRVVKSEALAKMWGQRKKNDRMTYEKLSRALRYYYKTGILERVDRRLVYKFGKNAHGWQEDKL
Method in brief: as §1

ETV3 = target: T11, ETV3 (Homo sapiens, UniProt P41162-2 1-143); conditions: protein: recombinant; tags: N-terminal GST; dsDNA, one strand shown
T11 sequence: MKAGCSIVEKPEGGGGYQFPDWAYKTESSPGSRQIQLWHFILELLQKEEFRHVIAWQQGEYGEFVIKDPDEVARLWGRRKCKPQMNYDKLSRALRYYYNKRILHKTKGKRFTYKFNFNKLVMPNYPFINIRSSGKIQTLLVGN
Method in brief: as §1

Chain of ELF4 (Q99607 whole entry): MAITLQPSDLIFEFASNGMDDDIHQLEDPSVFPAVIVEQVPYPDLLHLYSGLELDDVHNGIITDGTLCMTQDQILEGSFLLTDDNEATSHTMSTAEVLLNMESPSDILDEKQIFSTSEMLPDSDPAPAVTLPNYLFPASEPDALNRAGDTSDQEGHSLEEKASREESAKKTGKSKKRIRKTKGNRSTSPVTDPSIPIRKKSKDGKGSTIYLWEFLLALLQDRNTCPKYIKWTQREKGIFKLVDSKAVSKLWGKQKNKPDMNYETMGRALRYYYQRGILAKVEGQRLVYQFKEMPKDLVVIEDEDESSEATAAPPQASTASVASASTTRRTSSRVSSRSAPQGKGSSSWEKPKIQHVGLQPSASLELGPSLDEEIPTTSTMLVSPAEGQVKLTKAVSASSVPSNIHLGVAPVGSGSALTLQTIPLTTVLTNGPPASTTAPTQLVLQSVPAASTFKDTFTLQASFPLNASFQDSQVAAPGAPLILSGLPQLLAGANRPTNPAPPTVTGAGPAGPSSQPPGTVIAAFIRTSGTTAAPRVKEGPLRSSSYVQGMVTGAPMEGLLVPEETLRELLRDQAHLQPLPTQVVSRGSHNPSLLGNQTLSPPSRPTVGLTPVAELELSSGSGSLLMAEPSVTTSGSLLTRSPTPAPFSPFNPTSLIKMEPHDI
Chain of CRX (O43186 whole entry): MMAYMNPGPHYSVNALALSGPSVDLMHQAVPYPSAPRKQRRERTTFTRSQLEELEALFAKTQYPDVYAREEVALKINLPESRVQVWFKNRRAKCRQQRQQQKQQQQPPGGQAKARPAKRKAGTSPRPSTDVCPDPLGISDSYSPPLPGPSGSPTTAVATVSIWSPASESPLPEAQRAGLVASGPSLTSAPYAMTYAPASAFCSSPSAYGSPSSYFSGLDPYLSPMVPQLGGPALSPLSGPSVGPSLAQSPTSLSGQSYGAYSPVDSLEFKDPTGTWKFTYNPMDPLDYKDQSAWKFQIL
Chain of ETV5 (P41161 whole entry): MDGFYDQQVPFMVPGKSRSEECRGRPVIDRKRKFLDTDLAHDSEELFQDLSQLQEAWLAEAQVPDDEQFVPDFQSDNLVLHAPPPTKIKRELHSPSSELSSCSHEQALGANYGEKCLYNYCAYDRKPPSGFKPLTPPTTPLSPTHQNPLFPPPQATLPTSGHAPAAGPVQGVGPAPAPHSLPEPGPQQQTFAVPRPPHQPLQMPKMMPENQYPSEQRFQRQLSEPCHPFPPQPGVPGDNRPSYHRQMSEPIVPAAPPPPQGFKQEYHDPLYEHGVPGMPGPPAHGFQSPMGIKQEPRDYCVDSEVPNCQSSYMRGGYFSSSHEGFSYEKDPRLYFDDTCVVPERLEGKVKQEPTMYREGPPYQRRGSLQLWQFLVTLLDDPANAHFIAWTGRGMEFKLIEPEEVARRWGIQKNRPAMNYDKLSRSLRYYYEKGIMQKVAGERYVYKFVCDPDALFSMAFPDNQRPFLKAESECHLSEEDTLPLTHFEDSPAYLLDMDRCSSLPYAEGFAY
Chain of ETV1 (P50549 whole entry): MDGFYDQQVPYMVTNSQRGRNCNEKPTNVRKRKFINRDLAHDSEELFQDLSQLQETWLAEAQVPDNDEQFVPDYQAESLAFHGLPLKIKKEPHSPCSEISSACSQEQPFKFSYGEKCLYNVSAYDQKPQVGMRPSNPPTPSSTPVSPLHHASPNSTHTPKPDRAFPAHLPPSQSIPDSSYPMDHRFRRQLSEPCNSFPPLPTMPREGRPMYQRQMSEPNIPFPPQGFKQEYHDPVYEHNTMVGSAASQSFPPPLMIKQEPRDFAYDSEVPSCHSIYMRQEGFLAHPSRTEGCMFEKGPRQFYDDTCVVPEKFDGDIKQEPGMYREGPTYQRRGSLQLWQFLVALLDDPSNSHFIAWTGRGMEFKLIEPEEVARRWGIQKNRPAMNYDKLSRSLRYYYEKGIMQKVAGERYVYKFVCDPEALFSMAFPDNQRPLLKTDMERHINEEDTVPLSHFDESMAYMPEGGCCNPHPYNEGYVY
Chain of HSF1 (Q00613 whole entry): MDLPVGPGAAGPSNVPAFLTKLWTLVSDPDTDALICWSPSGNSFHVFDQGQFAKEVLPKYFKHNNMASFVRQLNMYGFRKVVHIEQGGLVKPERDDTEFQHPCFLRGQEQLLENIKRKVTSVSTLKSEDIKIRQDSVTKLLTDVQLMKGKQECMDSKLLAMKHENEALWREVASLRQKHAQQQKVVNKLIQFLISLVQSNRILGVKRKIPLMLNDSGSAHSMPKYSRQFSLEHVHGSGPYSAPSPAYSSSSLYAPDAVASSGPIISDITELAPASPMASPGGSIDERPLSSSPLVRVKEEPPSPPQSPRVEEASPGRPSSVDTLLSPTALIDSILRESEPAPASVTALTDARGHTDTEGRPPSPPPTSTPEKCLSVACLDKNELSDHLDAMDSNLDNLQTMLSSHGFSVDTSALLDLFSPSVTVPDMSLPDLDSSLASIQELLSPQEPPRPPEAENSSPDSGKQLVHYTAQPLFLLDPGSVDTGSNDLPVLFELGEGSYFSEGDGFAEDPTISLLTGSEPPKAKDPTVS

## CTCCAG
FEV
  binding signal: 1.13 fold enrichment (6-mer frequency, TF over GST control)
ETV5
  binding signal: 1.17 fold enrichment (6-mer frequency, TF over GST control)
HSF1
  binding signal: 1.65 fold enrichment (6-mer frequency, TF over GST control)
SPIC
  binding signal: 1.16 fold enrichment (6-mer frequency, TF over GST control)
ELF4
  binding signal: 1.21 fold enrichment (6-mer frequency, TF over GST control)
ELK4
  binding signal: 1.18 fold enrichment (6-mer frequency, TF over GST control)
ETV2
  binding signal: 1.33 fold enrichment (6-mer frequency, TF over GST control)
ELF3
  binding signal: 1.02 fold enrichment (6-mer frequency, TF over GST control)
CRX
  binding signal: 1.1 fold enrichment (6-mer frequency, TF over GST control)
ETV1
  binding signal: 1.16 fold enrichment (6-mer frequency, TF over GST control)
ERF
  binding signal: 1.2 fold enrichment (6-mer frequency, TF over GST control)
ETV3L
  binding signal: 1.2 fold enrichment (6-mer frequency, TF over GST control)
ETS2
  binding signal: 1.19 fold enrichment (6-mer frequency, TF over GST control)
SPDEF
  binding signal: 1.16 fold enrichment (6-mer frequency, TF over GST control)
ELF5
  binding signal: 1.15 fold enrichment (6-mer frequency, TF over GST control)
ETV3
  binding signal: 1.23 fold enrichment (6-mer frequency, TF over GST control)
